BoNT-F LC inh: BoNT F light chain protease inhibition | AID 588497 | Multiplex microsphere protease cleavage assay, flow cytometry | 360,000 tested, 0.22% active | inhibition, % at 10 µM; in the data active = inhibition above about 35%, passing the limit was not always enough; inconclusive = no clear call, values can overlap the other calls
Anthrax LF inh2: blocks Bacillus anthracis lethal factor protease; P15917; multiplex microsphere protease cleavage assay, LF; inhibition, % at 10 µM; 360,000 tested, 0.12% active; AID 588501
BoNT-A LC inh2: blocks Botulinum neurotoxin A light chain protease | 360,000 tested, 0.17% active | AID 588499 | inhibition, % at 10 µM | multiplex microsphere protease substrate cleavage, flow cytometry
MazF activator: increases E. coli MazEF RNase cleavage of RNA; FAM/BHQ RNA-DNA oligo cleavage fluorescence, 5 h; activation, % at 20 µM; 350,000 tested, 0.32% active; AID 504720; in the data active = activation above about 50%
Target sequence (P0AE70 whole entry, looked up): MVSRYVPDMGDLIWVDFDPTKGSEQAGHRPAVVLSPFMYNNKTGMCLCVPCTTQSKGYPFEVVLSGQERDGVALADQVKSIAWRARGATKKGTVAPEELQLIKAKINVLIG
Bead autofluor: compound fluorescence in toxin protease inhibitor counterscreen; 360,000 tested, 3.1% active; compound autofluorescence counterscreen, microsphere flow cytometry; active compounds read high; fluorescence intensity (test concentration not listed); in the data active = fluorescence intensity above about 16000; inconclusive = no clear call, values can overlap the other calls
Numbers stand for hits; . = inactive; ? = inconclusive; / = no result given; + = active, no number; ! = not confirmed by another sample. In the library only some 3.7% were active in any assay of this set; here they are far more common. Cut-off read from the data, not from the text of the source, unless noted: active = inhibition above about 30%; inconclusive = no clear call, values can overlap the other calls; inactive = below that.

SMILES	BoNT-F LC inh	Anthrax LF inh2	BoNT-A LC inh2	MazF activator	Bead autofluor
Cc1onc(-c2ccccc2)c1-c1n[nH]c(=S)n1-c1ccccc1Cl	.	.	.	.	22416
Cc1ccc2sc(NC(=O)CSc3nc(C)cc(C)c3C#N)nc2c1	.	.	?	.	22663
Cc1ccc(-c2nc3cc(C)c(Br)c(C)n3c2Cc2ccsc2)cc1	.	.	.	/	.
COc1ccc(OC)c(CC(=O)O)c1	.	.	?	.	23906
Cc1cc(C)cc(C(=O)N2CCCCCC2)c1	.	.	.	.	23038
CCOc1cccc(C(=O)NNC(=O)C2C3C=CC(C3)C2C(=O)O)c1 (stereo not given)	.	.	.	.	.
CCS(=O)(=O)N1Cc2cc(C(=O)NCCOC)nc(-c3cccc(-c4ccncc4)c3)c2[C@H]1CCO	.	.	.	/	.
O=C(NNC1=NCCCCC1)c1ccccc1	.	.	.	.	22558
COc1ccccc1N(CN1CCCC1=O)C(=O)COc1ccccc1	.	.	.	.	16310
Cc1cc(NC(=O)Cn2cc(C(F)(F)F)cc(Cl)c2=O)no1	.	.	?	.	21524
COc1ccc(C(=O)NC2(C(F)(F)F)N=C3SCCN3C2=O)cc1 (stereo not given)	.	.	.	.	.
O=C(Oc1coc(CSc2nnc(NC(=O)c3cccs3)s2)cc1=O)c1ccccc1	.	.	.	.	.
COC(=O)Cc1ccc(NC(=O)c2ccc(C)c(C)c2)cc1	.	.	.	.	24555
Cc1ccc(-n2c(C(C)C)nc3oc4ccccc4c(=O)c3c2=O)cc1	?	.	?	.	.
COC(=O)CCC(=O)Nc1ccc(Cl)c(Cl)c1	.	.	.	.	.
Cc1nnc(-c2cnn(-c3ccccc3)c2N)n1Cc1ccncc1	.	.	?	.	20279
Fc1cccc(Cc2c(-c3cccc(Cl)c3)nc3c(Cl)cc(C(F)(F)F)cn23)c1	.	.	.	/	.
COc1ccc(C(=O)Nc2ccccc2C(=O)Nc2ccncc2)cc1	.	.	.	.	.
O=C(CN1C(=O)CSc2ccccc21)NC1CCCC1	.	.	.	.	.
Cn1nnnc1SCCNCc1ccc(Cl)cc1	.	.	?	.	17333
Cc1ccc(-c2[nH]ncc2C(=O)c2ccccc2C)c(O)c1	35.7	.	.	.	.
C=CCNC(=S)NNC(=O)c1cccn(Cc2cccc(Cl)c2)c1=O	.	.	.	.	24135
O=C(NCC1CCN(c2ccc(S(=O)(=O)N3CCOCC3)cc2)CC1)c1cccc(Cl)c1	.	.	.	.	18496
CC(=O)N1CCN(Cc2ccc(Br)s2)CC1	.	.	.	.	22754
CCC(=O)c1ccc(SC(=O)N(C)C)cc1O	.	.	.	.	.
SMILES	BoNT-F LC inh	Anthrax LF inh2	BoNT-A LC inh2	MazF activator	Bead autofluor
O/N=C/c1cccn1-c1ccc(O)cc1	.	.	.	.	23862
O=C(Oc1ccccc1)N1CCN(c2ccccc2F)CC1	38.2	.	.	.	.
Cc1cccc(OCC(=O)NCC(=O)N/N=C/c2c(C)[nH]c3ccccc23)c1	.	.	.	.	.
CN(C)Cc1csc(Nc2ccc(C(F)(F)F)cn2)n1	.	.	.	/	.
O=C(NCc1ccc2c(c1)OCO2)C(=O)Nc1cc2c3c(c1)CC(=O)N3CCC2	.	.	.	.	.
CCOc1ccccc1C(=O)Nc1ccccc1C(N)=O	.	.	?	.	23043
O=C(c1ccco1)N1CCN(C(=O)c2nn3cccnc3c2Cl)CC1	.	.	.	.	22749
Cc1nnc(SCCC(=O)Nc2nc(-c3ccccc3)ns2)s1	.	.	.	.	16875
CCN(C(=O)c1ccc(NC(C)=O)cc1)c1ccccc1	.	.	.	.	21341
COc1ccc(NCc2nnc(-c3ccccc3)o2)cc1	.	.	.	.	.
O=S(=O)(NCc1cccs1)c1cccc2cccnc12	.	.	.	.	17165
NC(N)=NS(=O)(=O)c1ccc(NC(=S)NC(=O)c2ccc(Br)cc2)cc1	.	.	.	58.6	.
COc1cccc(/C=N/NC(=O)c2nnn(-c3nonc3N)c2CN(C)C2CCCCC2)c1	.	.	.	.	.
CCCn1nc(-c2ccccc2)c2nc3ccccc3nc21	/	/	/	+	/
COc1ccc2c(c1)CC1(CN2C)C(=O)NC(=O)N(c2ccc(C)cc2)C1=O (stereo not given)	.	.	.	.	.
CC(C)(C)n1nnnc1C(c1ccccc1)N1CCN(C(=O)C2CCCO2)CC1 (stereo not given)	.	.	.	/	.
CCCC(C)(C)C(=O)N1CCC1(C)C(=O)NS(=O)(=O)c1ccc(Cl)cc1 (stereo not given)	.	.	.	/	.
CCCCC(=O)Nc1nn(CC(C)C)c2nc3ccccc3cc12	.	.	?	.	21680
COc1ccccc1OCC(=O)N(Cc1nc(-c2ccccc2)no1)C(C)C	.	.	.	.	.
CC(=O)OCc1c(C(F)(F)F)nn(C)c1Oc1cccc(C(F)(F)F)c1	.	.	.	.	16385
COc1ccc(S(=O)(=O)N(CC(=O)NC(C)C)Cc2ccccc2)cc1	.	.	.	.	.
CSc1ccccc1NC(=O)c1c(C)noc1C	.	.	.	.	22017
CCOc1ccc(CCNC(=O)CN(C)S(=O)(=O)c2ccc3c(c2)CCC(=O)N3)cc1OCC	.	.	.	.	23279
CCCn1c(=O)c(C(=O)Nc2ccccc2C)c(O)c2ccccc21	?	.	.	.	.
COc1ccc(N(CC(=O)NCc2cccc(OC)c2)S(=O)(=O)c2c(C)noc2C)cc1	.	.	.	.	20088
SMILES	BoNT-F LC inh	Anthrax LF inh2	BoNT-A LC inh2	MazF activator	Bead autofluor
CC(/C=N/n1c(-c2cccnc2)n[nH]c1=S)=C\c1ccccc1	.	.	.	.	16837
NC(=O)Cn1cc(C=C2C(=O)NC(=O)NC2=O)c2ccccc21	.	.	.	.	.
CCN(c1ccccc1)S(=O)(=O)c1ccc(OC)c(NC(=O)c2ccco2)c1	.	.	.	.	.
Cc1cc(C)nc(N2CCC(C(=O)NCc3ccco3)CC2)n1	.	.	.	.	.
O=C(C1Cc2ccccc2CN1S(=O)(=O)c1cccs1)N1CCCCC1 (stereo not given)	.	.	.	.	25075
O=S(=O)(c1ccccc1)c1cnc(-c2cccnc2)nc1-c1ccc(Cl)c(Cl)c1	.	.	.	.	17469
CCn1nc(C(=O)OCC(=O)c2c[nH]c3ccccc23)c2ccccc2c1=O	.	38.0	44.7	.	.
COc1ccccc1CC(=O)Nc1cc(Cl)ccc1O	.	.	?	.	18515
CC(/C=N/NC(=O)c1cc(-c2ccncc2)nc2ccccc12)=C\c1ccco1	.	.	.	.	16302
COc1ccc(C(O)c2nc(-c3cnn(C)c3)cs2)cc1 (stereo not given)	.	.	.	/	.
